The values below come from PMC7862700, “An all-to-all approach to the identification of sequence-specific readers for epigenetic DNA modifications on cytosine”.

Common to all, as to assay: DAPPL (digital affinity profiling via proximity ligation, sequencing); 10 mM Tris-HCl pH 7.5, 50 mM NaCl, 1 mM DTT, 4% glycerol, room temperature, 30 min; GST-TFs on glutathione beads, 16-mer random dsDNA library, 0.1% formaldehyde crosslink after washing; high values mean tight binding
One assay deals with T1, FEV (Homo sapiens, UniProt Q99581 1-238).
T1 sequence: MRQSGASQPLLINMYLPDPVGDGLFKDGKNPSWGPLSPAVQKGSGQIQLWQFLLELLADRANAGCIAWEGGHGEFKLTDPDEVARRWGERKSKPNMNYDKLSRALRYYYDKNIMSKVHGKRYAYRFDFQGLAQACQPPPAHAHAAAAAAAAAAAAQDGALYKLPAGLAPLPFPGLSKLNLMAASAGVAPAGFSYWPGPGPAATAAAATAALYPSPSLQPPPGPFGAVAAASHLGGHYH
The following applies: protein: recombinant; tags: N-terminal GST; dsDNA, one strand shown. The essentials: (§1)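 Human transcription factors carrying a GST fusion were produced in yeast, bound to glutathione beads, tagged with DNA barcodes and pooled together with a tag-only sample. Each pool was held with 200 nmole of a random double-stranded 16-mer DNA library in Tris/NaCl/DTT/glycerol buffer for 30 min at room temperature, then washed, crosslinked in 0.1% formaldehyde, proximity-ligated with BsaI/T4 ligase (1 h, 37 °C), PCR-amplified and sequenced on an Illumina NextSeq500. Binding signal is the read frequency of each hexamer for a given factor divided by its frequency in the tag-only sample.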

A further assay deals with ETV5 (Homo sapiens, UniProt P41161 1-510). The conditions noted are these: protein: recombinant; tags: N-terminal GST; dsDNA, one strand shown. The essentials:
as §1

The next assay has as its target HSF1 (Homo sapiens, UniProt Q00613 1-529). The conditions noted are these: protein: recombinant; tags: N-terminal GST; chain copies: 3; dsDNA, one strand shown. The essentials:
as §1

In another assay the target is T2, SPIC (Homo sapiens, UniProt Q8N5J4 1-248).
T2 sequence: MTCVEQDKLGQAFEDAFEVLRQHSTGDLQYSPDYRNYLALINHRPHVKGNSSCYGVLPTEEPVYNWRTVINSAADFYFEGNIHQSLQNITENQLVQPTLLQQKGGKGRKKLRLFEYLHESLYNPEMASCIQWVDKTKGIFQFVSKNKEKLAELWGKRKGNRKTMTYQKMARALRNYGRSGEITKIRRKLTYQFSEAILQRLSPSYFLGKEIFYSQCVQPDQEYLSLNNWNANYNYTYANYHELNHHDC
The following applies: protein: recombinant; tags: N-terminal GST; dsDNA, one strand shown. The gist of the method:
as §1

A further assay deals with ELF4 (Homo sapiens, UniProt Q99607 1-663). The conditions noted are these: protein: recombinant; tags: N-terminal GST; dsDNA, one strand shown. The essentials: as §1
Another assay deals with T3, ELK4 (Homo sapiens, UniProt P28324-2 1-405).
T3 sequence: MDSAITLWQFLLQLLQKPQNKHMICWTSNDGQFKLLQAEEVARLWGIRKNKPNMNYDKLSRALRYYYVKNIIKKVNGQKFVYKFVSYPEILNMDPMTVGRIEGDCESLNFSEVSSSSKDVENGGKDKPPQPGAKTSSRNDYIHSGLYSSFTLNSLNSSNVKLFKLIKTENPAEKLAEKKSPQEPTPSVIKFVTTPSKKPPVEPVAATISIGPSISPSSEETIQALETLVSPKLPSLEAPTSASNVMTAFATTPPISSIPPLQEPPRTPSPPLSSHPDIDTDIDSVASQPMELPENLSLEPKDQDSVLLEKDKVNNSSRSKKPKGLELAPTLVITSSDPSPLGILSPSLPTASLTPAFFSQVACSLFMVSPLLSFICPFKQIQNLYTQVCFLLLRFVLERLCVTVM
The conditions noted are these: protein: recombinant; tags: N-terminal GST; dsDNA, one strand shown. The gist of the method: as §1

The target of another assay is T4, ETV2 (Homo sapiens, UniProt O00321 1-342).
T4 sequence: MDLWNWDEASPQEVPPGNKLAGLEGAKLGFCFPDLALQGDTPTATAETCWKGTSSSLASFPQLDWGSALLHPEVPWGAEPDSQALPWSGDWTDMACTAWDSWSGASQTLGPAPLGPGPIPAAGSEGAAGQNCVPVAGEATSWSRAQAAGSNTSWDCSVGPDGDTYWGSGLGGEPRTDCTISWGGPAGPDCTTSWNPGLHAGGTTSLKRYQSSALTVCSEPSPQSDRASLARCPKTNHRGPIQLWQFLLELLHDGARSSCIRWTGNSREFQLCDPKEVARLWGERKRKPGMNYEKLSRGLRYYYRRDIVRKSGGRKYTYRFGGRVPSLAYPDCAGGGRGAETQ
The following applies: protein: recombinant; tags: N-terminal GST; dsDNA, one strand shown. The gist of the method: as §1

For another assay, the target named is T5, ELF3 (Homo sapiens, UniProt P78545 1-371).
T5 sequence: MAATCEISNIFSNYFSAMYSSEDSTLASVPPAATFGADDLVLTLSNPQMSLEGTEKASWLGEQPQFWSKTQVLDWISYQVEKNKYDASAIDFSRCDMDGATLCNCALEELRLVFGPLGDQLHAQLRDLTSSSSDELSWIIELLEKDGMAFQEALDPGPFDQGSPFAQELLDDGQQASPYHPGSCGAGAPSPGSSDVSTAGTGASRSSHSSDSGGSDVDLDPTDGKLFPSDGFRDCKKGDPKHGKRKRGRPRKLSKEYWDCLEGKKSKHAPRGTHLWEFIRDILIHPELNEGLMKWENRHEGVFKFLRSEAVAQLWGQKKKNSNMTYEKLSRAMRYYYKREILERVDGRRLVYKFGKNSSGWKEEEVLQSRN
The following applies: protein: recombinant; tags: N-terminal GST; dsDNA, one strand shown. The essentials: as §1

The target of a further assay is CRX (Homo sapiens, UniProt O43186 1-299). The conditions noted are these: protein: recombinant; tags: N-terminal GST; dsDNA, one strand shown. The essentials:
as §1

In the next assay the target is ETV1 (Homo sapiens, UniProt P50549 1-477). The following applies: protein: recombinant; tags: N-terminal GST; dsDNA, one strand shown. The gist of the method:
as §1

Another assay concerns the target T6, ERF (Homo sapiens, UniProt P50548 1-548).
T6 sequence: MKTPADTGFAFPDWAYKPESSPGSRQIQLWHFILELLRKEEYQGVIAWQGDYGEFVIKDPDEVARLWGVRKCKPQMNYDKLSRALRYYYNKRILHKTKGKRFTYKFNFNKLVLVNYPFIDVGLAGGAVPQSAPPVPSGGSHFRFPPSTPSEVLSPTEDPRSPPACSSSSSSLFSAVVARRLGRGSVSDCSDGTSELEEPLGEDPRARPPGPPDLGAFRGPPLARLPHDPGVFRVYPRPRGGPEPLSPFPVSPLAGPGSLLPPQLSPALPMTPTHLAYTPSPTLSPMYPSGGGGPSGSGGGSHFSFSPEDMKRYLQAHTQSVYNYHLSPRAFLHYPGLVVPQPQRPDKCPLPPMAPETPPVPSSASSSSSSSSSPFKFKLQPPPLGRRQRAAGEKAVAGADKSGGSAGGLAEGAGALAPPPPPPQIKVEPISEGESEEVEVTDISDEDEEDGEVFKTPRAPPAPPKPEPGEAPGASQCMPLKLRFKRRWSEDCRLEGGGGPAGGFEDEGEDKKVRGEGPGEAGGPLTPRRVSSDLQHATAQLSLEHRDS
The conditions noted are these: protein: recombinant; tags: N-terminal GST; dsDNA, one strand shown. The essentials:
as §1

For another assay, the target named is T7, ETV3L (Homo sapiens, UniProt Q6ZN32 1-361).
T7 sequence: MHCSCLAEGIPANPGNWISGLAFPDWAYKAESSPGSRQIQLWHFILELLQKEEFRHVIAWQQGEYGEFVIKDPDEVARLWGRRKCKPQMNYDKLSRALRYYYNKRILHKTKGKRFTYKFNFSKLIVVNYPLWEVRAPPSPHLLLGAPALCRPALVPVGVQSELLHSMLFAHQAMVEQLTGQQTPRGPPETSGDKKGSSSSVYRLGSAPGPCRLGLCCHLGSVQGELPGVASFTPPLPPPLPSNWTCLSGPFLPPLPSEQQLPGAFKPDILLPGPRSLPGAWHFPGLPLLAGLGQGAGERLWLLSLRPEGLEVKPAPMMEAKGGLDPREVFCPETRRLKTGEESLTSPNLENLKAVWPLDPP
The following applies: protein: recombinant; tags: N-terminal GST; dsDNA, one strand shown. The gist of the method: as §1

A further assay concerns the target T8, ETS2 (Homo sapiens, UniProt P15036 1-469).
T8 sequence: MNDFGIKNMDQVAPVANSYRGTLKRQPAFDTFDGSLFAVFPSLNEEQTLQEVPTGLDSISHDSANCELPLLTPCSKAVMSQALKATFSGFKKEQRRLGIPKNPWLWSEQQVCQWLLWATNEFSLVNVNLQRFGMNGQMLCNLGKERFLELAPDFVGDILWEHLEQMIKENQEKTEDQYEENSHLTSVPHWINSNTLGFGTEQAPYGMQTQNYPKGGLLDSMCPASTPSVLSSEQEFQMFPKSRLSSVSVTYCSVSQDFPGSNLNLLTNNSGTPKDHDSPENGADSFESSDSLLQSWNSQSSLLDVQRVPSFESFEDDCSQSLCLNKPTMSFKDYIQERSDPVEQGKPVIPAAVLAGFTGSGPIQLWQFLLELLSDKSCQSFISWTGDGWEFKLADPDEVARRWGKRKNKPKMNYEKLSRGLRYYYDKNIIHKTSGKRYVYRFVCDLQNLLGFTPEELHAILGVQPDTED
The following applies: protein: recombinant; tags: N-terminal GST; dsDNA, one strand shown. The essentials: as §1

In another assay the target is T9, SPDEF (Homo sapiens, UniProt O95238 1-335).
T9 sequence: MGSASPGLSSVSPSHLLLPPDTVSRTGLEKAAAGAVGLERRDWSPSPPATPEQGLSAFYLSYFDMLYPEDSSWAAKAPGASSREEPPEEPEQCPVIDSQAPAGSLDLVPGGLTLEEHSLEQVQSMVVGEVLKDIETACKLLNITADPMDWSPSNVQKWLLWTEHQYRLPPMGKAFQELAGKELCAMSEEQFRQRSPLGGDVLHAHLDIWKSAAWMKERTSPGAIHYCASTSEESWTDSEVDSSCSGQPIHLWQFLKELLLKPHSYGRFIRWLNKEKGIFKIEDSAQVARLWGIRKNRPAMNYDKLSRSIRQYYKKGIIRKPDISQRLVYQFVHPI
The conditions noted are these: protein: recombinant; tags: N-terminal GST; dsDNA, one strand shown. The gist of the method:
as §1

The target in another assay is T10, ETV7 (Homo sapiens, UniProt Q9Y603 1-341).
T10 sequence: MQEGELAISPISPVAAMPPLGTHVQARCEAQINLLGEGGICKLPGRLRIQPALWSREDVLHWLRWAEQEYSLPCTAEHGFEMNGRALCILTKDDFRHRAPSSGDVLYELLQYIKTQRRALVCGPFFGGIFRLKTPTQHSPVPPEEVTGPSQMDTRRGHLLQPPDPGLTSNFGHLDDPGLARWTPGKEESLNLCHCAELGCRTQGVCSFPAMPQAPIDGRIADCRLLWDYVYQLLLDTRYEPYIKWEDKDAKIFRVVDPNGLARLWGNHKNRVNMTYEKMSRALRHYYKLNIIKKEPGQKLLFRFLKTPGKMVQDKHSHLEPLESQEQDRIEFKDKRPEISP
The conditions noted are these: protein: recombinant; tags: N-terminal GST; dsDNA, one strand shown. The essentials:
as §1

The target in another assay is T11, ELF5 (Homo sapiens, UniProt Q9UKW6-2 1-255).
T11 sequence: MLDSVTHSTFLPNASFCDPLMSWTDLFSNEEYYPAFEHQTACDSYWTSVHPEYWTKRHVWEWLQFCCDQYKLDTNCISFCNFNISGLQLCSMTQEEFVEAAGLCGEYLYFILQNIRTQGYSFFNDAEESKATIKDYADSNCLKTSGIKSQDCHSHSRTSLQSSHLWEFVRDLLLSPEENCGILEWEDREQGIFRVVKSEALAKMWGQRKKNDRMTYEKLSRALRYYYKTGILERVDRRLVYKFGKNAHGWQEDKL
The following applies: protein: recombinant; tags: N-terminal GST; dsDNA, one strand shown. The essentials:
as §1

In the next assay the target is T12, ETV3 (Homo sapiens, UniProt P41162-2 1-143).
T12 sequence: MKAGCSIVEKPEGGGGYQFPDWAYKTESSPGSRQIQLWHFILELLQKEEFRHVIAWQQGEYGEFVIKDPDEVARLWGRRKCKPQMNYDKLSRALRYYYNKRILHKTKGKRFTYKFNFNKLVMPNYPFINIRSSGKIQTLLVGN
The following applies: protein: recombinant; tags: N-terminal GST; dsDNA, one strand shown. The essentials: as §1

A further assay addresses ETV6 (Homo sapiens, UniProt P41212 1-452). The conditions noted are these: protein: recombinant; tags: N-terminal GST; dsDNA, one strand shown. The gist of the method:
as §1

Chain of HSF1 (Q00613 whole entry): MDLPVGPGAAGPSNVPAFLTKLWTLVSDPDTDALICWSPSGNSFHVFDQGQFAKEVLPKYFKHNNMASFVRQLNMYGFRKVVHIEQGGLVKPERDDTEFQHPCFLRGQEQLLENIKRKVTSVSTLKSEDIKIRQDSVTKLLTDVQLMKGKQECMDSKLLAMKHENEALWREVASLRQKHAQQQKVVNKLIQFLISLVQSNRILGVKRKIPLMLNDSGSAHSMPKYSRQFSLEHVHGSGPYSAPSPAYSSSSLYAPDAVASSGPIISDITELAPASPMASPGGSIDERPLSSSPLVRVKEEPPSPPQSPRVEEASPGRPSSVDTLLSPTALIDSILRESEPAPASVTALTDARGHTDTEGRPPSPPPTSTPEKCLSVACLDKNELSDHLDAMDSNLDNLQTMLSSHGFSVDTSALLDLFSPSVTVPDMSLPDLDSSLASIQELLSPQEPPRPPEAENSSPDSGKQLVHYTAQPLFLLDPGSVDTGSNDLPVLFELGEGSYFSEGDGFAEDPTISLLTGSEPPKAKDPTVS
Chain of ETV6 (P41212 whole entry): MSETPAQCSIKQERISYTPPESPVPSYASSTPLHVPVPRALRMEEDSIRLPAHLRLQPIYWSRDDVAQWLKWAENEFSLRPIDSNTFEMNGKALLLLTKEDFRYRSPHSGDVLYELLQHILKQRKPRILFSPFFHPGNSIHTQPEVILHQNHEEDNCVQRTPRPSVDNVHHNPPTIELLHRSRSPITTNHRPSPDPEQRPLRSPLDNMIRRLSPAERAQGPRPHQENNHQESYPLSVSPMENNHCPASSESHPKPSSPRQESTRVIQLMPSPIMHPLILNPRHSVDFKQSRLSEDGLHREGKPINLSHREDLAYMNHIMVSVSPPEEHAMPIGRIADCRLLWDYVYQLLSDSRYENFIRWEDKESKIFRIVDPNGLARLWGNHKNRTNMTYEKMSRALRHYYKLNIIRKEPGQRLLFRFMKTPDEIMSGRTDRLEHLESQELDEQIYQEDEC
Chain of ELF4 (Q99607 whole entry): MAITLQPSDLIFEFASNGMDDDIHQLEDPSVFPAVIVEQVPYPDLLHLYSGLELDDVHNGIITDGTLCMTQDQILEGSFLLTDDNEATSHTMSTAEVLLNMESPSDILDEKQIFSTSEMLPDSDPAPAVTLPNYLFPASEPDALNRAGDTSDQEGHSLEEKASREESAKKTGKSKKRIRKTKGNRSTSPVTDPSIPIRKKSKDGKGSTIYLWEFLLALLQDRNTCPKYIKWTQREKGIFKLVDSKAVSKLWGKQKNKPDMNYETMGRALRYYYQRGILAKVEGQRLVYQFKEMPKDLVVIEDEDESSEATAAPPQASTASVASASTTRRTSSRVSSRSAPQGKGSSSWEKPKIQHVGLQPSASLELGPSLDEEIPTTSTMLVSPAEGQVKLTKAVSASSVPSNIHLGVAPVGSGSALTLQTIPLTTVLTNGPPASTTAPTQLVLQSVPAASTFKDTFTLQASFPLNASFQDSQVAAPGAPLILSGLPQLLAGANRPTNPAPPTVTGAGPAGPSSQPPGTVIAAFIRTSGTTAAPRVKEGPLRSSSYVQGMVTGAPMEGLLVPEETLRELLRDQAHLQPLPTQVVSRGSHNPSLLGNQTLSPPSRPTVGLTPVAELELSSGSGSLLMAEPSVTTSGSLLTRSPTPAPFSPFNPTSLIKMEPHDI
Chain of CRX (O43186 whole entry): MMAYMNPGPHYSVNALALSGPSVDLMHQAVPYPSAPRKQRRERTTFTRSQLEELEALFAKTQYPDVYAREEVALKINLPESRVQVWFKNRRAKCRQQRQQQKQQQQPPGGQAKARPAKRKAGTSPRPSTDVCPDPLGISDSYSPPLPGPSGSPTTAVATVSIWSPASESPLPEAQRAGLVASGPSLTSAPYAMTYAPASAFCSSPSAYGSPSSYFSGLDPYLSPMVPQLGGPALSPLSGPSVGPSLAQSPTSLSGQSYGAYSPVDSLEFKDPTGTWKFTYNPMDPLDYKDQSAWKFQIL
Chain of ETV1 (P50549 whole entry): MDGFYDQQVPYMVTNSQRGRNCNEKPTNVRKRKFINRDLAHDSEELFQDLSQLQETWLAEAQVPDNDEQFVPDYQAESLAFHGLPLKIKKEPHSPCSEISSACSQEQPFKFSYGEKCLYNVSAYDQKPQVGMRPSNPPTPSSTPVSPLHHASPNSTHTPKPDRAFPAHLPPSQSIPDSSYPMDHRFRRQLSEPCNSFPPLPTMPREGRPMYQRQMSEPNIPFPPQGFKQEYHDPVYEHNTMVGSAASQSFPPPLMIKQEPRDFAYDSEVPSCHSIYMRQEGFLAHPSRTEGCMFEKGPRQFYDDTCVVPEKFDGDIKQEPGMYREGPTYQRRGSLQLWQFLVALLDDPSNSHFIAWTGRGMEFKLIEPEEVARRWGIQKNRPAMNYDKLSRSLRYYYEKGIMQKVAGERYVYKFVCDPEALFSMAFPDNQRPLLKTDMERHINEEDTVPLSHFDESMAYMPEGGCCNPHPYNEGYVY
Chain of ETV5 (P41161 whole entry): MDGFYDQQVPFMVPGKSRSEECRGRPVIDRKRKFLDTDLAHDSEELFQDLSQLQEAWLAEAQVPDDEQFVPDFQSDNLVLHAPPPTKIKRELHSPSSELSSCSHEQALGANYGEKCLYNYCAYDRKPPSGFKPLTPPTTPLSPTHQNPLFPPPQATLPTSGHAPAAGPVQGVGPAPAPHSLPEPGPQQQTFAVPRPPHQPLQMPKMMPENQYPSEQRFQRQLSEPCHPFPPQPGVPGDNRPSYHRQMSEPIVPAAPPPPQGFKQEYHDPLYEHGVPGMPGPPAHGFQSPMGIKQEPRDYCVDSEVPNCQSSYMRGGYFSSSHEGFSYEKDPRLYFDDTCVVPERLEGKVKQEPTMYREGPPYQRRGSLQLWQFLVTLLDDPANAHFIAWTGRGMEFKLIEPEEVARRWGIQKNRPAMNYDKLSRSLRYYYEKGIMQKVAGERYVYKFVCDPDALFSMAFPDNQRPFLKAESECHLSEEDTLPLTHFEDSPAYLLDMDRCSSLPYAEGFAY

For TCGTTT, the binding signal in the assay with FEV is 1.14 fold enrichment (6-mer frequency, TF over GST control); with ETV5, 1.09 fold enrichment (6-mer frequency, TF over GST control); with HSF1, 1.02 fold enrichment (6-mer frequency, TF over GST control); in the assay with SPIC it was 1.15 fold enrichment (6-mer frequency, TF over GST control); with ELF4, 1.17 fold enrichment (6-mer frequency, TF over GST control); with ELK4, 1.24 fold enrichment (6-mer frequency, TF over GST control). Moreover, the binding signal with ETV2 was 1.3 fold enrichment (6-mer frequency, TF over GST control); with ELF3, 1.27 fold enrichment (6-mer frequency, TF over GST control); with CRX, 1.08 fold enrichment (6-mer frequency, TF over GST control); in the assay with ETV1, 1.18 fold enrichment (6-mer frequency, TF over GST control); with ERF it was 1.07 fold enrichment (6-mer frequency, TF over GST control); in the assay with ETV3L it was 1.15 fold enrichment (6-mer frequency, TF over GST control). Also, the binding signal in the assay with ETS2 is 1.28 fold enrichment (6-mer frequency, TF over GST control); with SPDEF, 1.12 fold enrichment (6-mer frequency, TF over GST control); with ETV7 it was 1.31 fold enrichment (6-mer frequency, TF over GST control); with ELF5, 1.27 fold enrichment (6-mer frequency, TF over GST control); with ETV3, 1.25 fold enrichment (6-mer frequency, TF over GST control); in the assay with ETV6, 1.15 fold enrichment (6-mer frequency, TF over GST control).
